hNpr1 antagonist = blocks ANP-stimulated signaling of human Npr1 receptor; AID 1347048; P16066; 76,000 compounds, 1.6% hits; Potency, µM (doses to about 46.3 µM), without a hit: top-dose activity change, negative = inhibition, most hits filed as inhibitors; HEK293 hNpr1 GloSensor cGMP, ANP-stimulated luminescence; calls by dose curve; also: nearly all actives have a fitted effect of over 60% in size
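Compound pre-incubated 30 min at room temperature on GloSensor-loaded HEK293 cells stably carrying hNpr1 and the pGS-40F cGMP biosensor. Stimulation uses hNppA at 0.1 nM final; luminescence is taken at baseline and 20 min post-agonist.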
HEK293 tox = HEK 293 cell cytotoxicity. HEK 293 viability, ATP luminescence (CellTiter-Glo), 48-72 h. Potency, µM (top dose mostly 115 µM), inactives show top-dose activity change, negative = cytotoxicity, most hits filed as inhibitors. 94,000 compounds, 6.6% hits. AID 1345083; also: nearly all actives have a fitted effect of over 60% in size
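Pintool-delivered compounds were incubated with HEK 293 cells (250 cells/well) at 37 degree Celsius for 48 or 72 hr. ATP-dependent luminescence (CellTiter-Glo) then reported remaining viable cells.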
FLuc inh = Photinus pyralis luciferase inhibition. purified P. pyralis luciferase, luminescence, biochemical. Potency, µM (highest dose often 115 µM), usual class: inhibitors. P08659. 76,000 compounds, 2.5% hits; also: nearly all actives have a fitted effect of over 65% in size
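Purified 10nM P. pyralis luciferase with 10uM D-luciferin and 10uM ATP in 50mM Tris acetate pH 7.5, 10mM Mg acetate, 0.01% Tween-20, 0.05% BSA. qHTS titration; luminescence read by CCD imager.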
GPT2 inhibitor = inhibitors of human GPT2 alanine aminotransferase | Q8TD30 | Recombinant GPT2, coupled pyruvate oxidase/HRP Amplex Red fluorescence | Potency, µM (top dose mostly 57.7 µM), for the others: top-dose activity change, negative = inhibition, most hits filed as inhibitors | 100,000 compounds, 0.25% hits | AID 1671188; also: nearly all actives have a fitted effect of over 60% in size
Target sequence (Q8TD30 whole entry, looked up): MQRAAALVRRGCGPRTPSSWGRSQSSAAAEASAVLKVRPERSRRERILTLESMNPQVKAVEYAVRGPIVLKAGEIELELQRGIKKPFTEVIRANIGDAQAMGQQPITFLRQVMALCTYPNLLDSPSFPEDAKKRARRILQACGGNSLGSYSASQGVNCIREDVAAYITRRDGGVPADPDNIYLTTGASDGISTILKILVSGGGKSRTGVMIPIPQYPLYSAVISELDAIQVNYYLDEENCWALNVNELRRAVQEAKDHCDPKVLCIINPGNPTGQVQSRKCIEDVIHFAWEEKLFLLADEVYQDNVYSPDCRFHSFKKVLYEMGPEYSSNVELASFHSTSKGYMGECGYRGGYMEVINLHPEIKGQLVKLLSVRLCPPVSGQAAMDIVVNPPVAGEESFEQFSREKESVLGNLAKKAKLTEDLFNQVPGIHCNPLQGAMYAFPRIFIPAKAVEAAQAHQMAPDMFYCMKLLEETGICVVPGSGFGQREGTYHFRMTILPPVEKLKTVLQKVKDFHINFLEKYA
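GPT2 10ng/uL, a-KG 250uM, L-Ala 2mM, HEPES pH7.5 + 0.0001% Tween; 30 min RT. Then Amplex mix (PO/HRP/ThPP), 30 min RT dark, fluorescence. AOA 50uM used as positive control.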
3T3 cytotox = cytotoxic compounds in NIH 3T3 cells | NIH 3T3 viability, CellTiter-Glo ATP luminescence, 48-72 h | Potency, µM (doses to about 96.7 µM), without a hit: top-dose activity change, negative = cytotoxicity, hits mostly inhibitors | 94,000 compounds, 4.3% hits; also: nearly all actives have a fitted effect of over 55% in size
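First NIH 3T3 cells are plated at 400 cells/well; next compound is pinned in; then plates incubate 48 or 72 hr at 37 °C; finally CellTiter-Glo is added and luminescence read after 10 min.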
The depositor's hits bear a star; i = inactive; ? = inconclusive; . = no result given; ! = repeats disagree; [ ] = dose if it differs, or a comment. This is a sample that favours compounds with a hit; in the whole collection about 10% have one here. Unless noted, calls follow the shape of the dose curve; as a rule, active = well fitted curve in the direction sought with a large enough effect; inconclusive = small, poorly fitted or top-dose-only effect, or another doubt; inactive = no such curve, though single readings can be large; an effect the other way counts as inactive or inconclusive. % is scaled to controls: 0 for no effect and ±100 for the full control effect; potency is read from the fitted curve at half-maximal effect.

SMILES	hNpr1 antagonist	HEK293 tox	FLuc inh	GPT2 inhibitor	3T3 cytotox
O=C(NC1CCN(c2cc(-c3ccc(Cl)cc3)[nH]n2)C1)c1ccc(F)cc1F (centres undefined)	?	50µM*	i	?	?
CC(C)C[C@@H]1N[C@H](C(=O)NC2CCC2)Cc2c[nH]c3cccc1c23	3%[70.6 µM]	45µM*	i	1%[88.5 µM]	50µM*
COc1ccc(-c2cnc3[nH]cc(CC(=O)Nc4cccc(F)c4)c3c2)cc1	-30%[70.6 µM]	?	i	i	?
COc1ccc(CN2C(=O)CO[C@H](c3ccc(NS(=O)(=O)c4ccc(F)cc4)cc3)[C@H]2CO)cc1	1%	-20%	i	3%	35µM*
O=C(c1ccccc1F)N1CCC2(C1)C(=O)Nc1ccccc12 (centres undefined)	.	5%	.	1%	i
CC1(C)[C@H]2CC[C@@H](CNC(=O)c3ccc(Cl)nc3)[C@@H]1C2	-7%[70.6 µM]	?	i	-3%[88.5 µM]	79µM*
COCCN1CC2(CCC1=O)CCN(c1nc(C(C)C)ccc1C#N)CC2	-5%	?	i	1%	?
CCC(NCc1c(C(=O)N2CCCCCC2)nc2cc(C)ccn12)c1ccc(C)cc1 (centres undefined)	-7%	18µM*	i	i	45µM*
CC(C)N[C@H]1C[C@@H](Cc2cc(CC3CCCCC3)on2)C1(C)C	8%[70.6 µM]	32µM*	i	i	45µM*
Cc1nn2c(c1-c1cccc3cn[nH]c13)N(C(=O)c1cccc(Cl)c1)CCC2	-1%[70.6 µM]	50µM*	i	i	?
O=C(NC1CCCC1)C1CCN(c2nccc(Nc3ccccc3F)n2)CC1	.	?	.	i	?
O=C(C1CCCC1)N1CC2(CCCN2C2COC2)Cc2ccccc21 (centres undefined)	.	-27%	.	-8%	-11%
Cc1cnc(CC2CCN(S(=O)(=O)c3ccc4c(c3)CCC4)C2)n1Cc1ccccc1 (centres undefined)	.	?	.	i	?
Cc1noc2c(N3CCN(Cc4ccccc4)CC3)cc(-c3ccsc3)nc12	-27%[70.6 µM]	56µM*	i	2%[88.5 µM]	?
COc1ccc(-c2cc(N3CCN(C(=O)c4cc(F)ccc4Cl)CC3)n[nH]2)cc1	-6%	?	i	i	?
CCN1c2cc(C(=O)Nc3ccc(OC)c(OC)c3)ccc2C(=O)N2CCCCC21 (centres undefined)	-12%	?	i	i	?
O=S(=O)(c1ccccc1)N1CCC(F)(c2nc(-c3ccncc3)no2)CC1	.	32µM*	.	i	?
COc1ccc(S(=O)(=O)Nc2cccnc2Nc2ccc(O)cc2)cc1	.	.	.	22µM*!	.
O=C(C1CCCC1)N1CCc2nc(-c3ccc(Cl)cc3)nc(-c3ccccc3)c2C1	-13%	18µM*	?	-4%	?
CCOc1ccccc1C(=O)N1CCN(C(=O)c2nnn3c2COC(c2ccc(Cl)cc2)C3)CC1 (centres undefined)	?	32µM*	i	i	?
COCC(=O)NCc1cc2n(n1)CCCN(Cc1cc3ccccc3s1)C2	1%	20µM*	i	i	?
O=C(NC1CCCCC1)c1ccc2nnc(-c3cccc(C(F)(F)F)c3)n2c1	.	32µM*	.	?	?
COc1ccc(CCNC(=O)c2ccc3nnc(CC4CC4)n3c2)cc1	.	-1%	.	1%	?
CCOC(=O)c1ccc(NC(=O)c2ccc3c(c2)N(C)C2CCCCN2C3=O)cc1 (centres undefined)	0%	35µM*	i	i	?
C[S+](=O)([O-])c1ccc(-c2cc3c(cn2)CN(Cc2ccccc2)CCN3)cc1	-3%[70.6 µM]	?	?	-4%[88.5 µM]	?
SMILES	hNpr1 antagonist	HEK293 tox	FLuc inh	GPT2 inhibitor	3T3 cytotox
COc1ccccc1Nc1ccnc(N2CCC(N[S+](=O)([O-])c3ccccc3)CC2)n1	.	32µM*	.	-24%	32µM*
Cc1ccccc1-c1ccnc(-c2nnc(C)n2Cc2ccccc2)c1	-2%[70.6 µM]	79µM*	i	-3%[88.5 µM]	?
Cc1cccc(CNC(=O)c2cc3n(n2)CC(c2ccc4c(c2)OCO4)OC3)c1 (centres undefined)	-5%	?	i	-11%	?
Cn1cnnc1-c1nn(C)c2c1CN(C(=O)c1cc3ccccc3[nH]1)CC2	1%	i	?	i	0%
CC(C)N[C@H]1C[C@@H](Cc2cc(COc3ccccc3)on2)C1(C)C	-1%[70.6 µM]	63µM*	i	-4%[88.5 µM]	50µM*
COc1cccc(-c2cc3c(=O)n(CCNC(=O)c4cccnc4)ccn3n2)c1	-18%	3%	?	i	-4%
COc1cccc(NC(=O)Cn2c(-c3cccc(Cl)c3)nc(C)c(CCO)c2=O)c1	-20%	79µM*	i	3%	?
CCO[C@H]1CN(C(=O)c2cc(N3CCCCC3)ccc2Cl)C[C@@H]1O	0%	-13%	i	i	-19%
O=C(O)C1(c2ccccc2)CCN(S(=O)(=O)c2ccccc2)CC1	.	i	.	-9%	79µM*
COc1cccc(CN2CC[C@H](c3nc4ccccc4[nH]3)C2)c1	3%[70.6 µM]	?	i	-2%[88.5 µM]	-18%[138 µM]
COCCNc1ncc(-c2ccccc2)c2c1OCC2	-4%[70.6 µM]	?	28µM*	i	?
Cc1cc(NC(=O)N2CCCC(Cn3c(C)nc4cccnc43)C2)ccc1Br (centres undefined)	-22%	32µM*	i	i	?
COc1ccccc1-c1cnc2n[nH]c(-c3sccc3C)c2n1	-19%[70.6 µM]	89µM*	i	-25%[88.5 µM]	?
COc1ccc(C(=O)N2CCCN(c3cc(-c4ccc(OC)cc4)[nH]n3)CC2)cc1	-21%	?	i	-21%	-27%
O[C@@H]1C[C@@H](c2nc(-c3ccccc3)no2)N(Cc2ccc(F)cc2)C1	1%[70.6 µM]	-28%[172 µM]	i	3%[88.5 µM]	?
CN1Cc2ccc(Nc3ccccc3)nc2C(C)(C(=O)NCc2ccc3c(c2)OCO3)C1 (centres undefined)	-15%[70.6 µM]	79µM*	i	?	50µM*
O=C(Nc1ccc2oc(-c3ccccc3)nc2c1)C1CCN(c2cnn(Cc3ccccc3)c(=O)c2)C1 (centres undefined)	-2%	-4%	?	i	-1%
O=C(c1nc2cccnc2n(CCc2ccccc2)c1=O)N1CCN([S+](=O)([O-])c2cccs2)CC1	.	?	.	i	?
COCc1ccc2c(c1)c(OC(C)(C)C(=O)N1CCOCC1)nn2Cc1cccc(OC)c1	4%	-29%	i	1%	4µM*
CC(=O)Nc1ccc(C(=O)NC[C@@H]2C=C(C)[C@H](Cc3nnc(-c4ccccc4F)o3)C[C@H]2C(C)C)cc1	-4%	28µM*	i	-7%	?
Fc1ccccc1Nc1cnc2ccc(-c3ccccc3)nn12	-8%[70.6 µM]	100µM*	i	?	?
O=C1c2c(nc(CNCc3cccc(F)c3)n2Cc2ccccc2)NCCN1Cc1cccc(Cl)c1	-24%	?	i	-2%	?
Cc1nn(-c2ccccc2)c2c1C(C1CC1)N(C1CCCN([S+](=O)([O-])c3ccccc3)C1)C2=O (centres undefined)	.	-2%	.	.	-16%
CCN1c2cc(C(=O)NCc3ccccc3)ccc2C(=O)N2CCCCCC21 (centres undefined)	-6%	40µM*	i	i	-24%
O=C1[C@H]2CN(Cc3cc(Br)ccc3F)C[C@H]2C(=O)N1CCc1ccccc1	-10%	?	i	2%	?

Screening results (PubChem)
